# High-throughput results deposited in PubChem by several laboratories.
# LMP1 NFkB inh = EBV LMP1-driven NF-kappaB luciferase reporter inhibitors, primary screen, cell-based, luminescence, single point; LMP1-induced NF-kappaB luciferase reporter cells; AID 504558, 2011; inhibition, % at 12.5 µM; 0.69% of 350,000 active; in the data active means inhibition above about 41%;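 further: 0% = neutral control wells and 100% = reference inhibitor control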
# HSP90 refold inh = HSP90 inhibitors, primary screen, cell lysate, luminescence; 0.91% of 290,000 active; Rabbit reticulocyte lysate, luciferase refolding luminescence, 3 h; Heat shock protein HSP 90 (rabbit reticulocyte lysate; luciferase refolding); inhibition, % at 5.6 µM;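 active means inhibition above the screen-wide mean plus 3 SD, computed separately per campaign, cut at about 16% in these data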;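 further: 0% = DMSO wells and 100% = 60 µM geldanamycin wells; inhibitors lower the luminescence because luciferase stays unfolded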
# LGR2 inh = inhibitors of bursicon-induced LGR2 CRE-luciferase signal, primary screen, cell-based, HEK293, CRE-luciferase reporter, bursicon stimulation; bursicon-stimulated, 4 h; 0.35% of 380,000 active; inhibition, % at 9.99 µM; Drosophila bursicon receptor LGR2 (rickets); AID 720647, 2013;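 active means drop in luminescence signal, shown as inhibition above about 50% in the replicate tests, limit read from the data, passing the limit was not always enough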;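 further: agonist challenge used bursicon conditioned medium at about half maximal strength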
# TROY NFkB inh = inhibitors of TROY-driven NF-kB signaling, primary screen, Q293 LMP1-TROYcd cells, NF-kB luciferase, uHTS; Q293 LMP1-TROYcd NF-kB luciferase reporter, 4 h; inhibition, % at 10 µM; 0.98% of 360,000 active; AID 1347056, 2019;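 active means compounds whose plate-normalised and pattern-corrected inhibition of the luciferase reporter signal at the single screening dose is 50% or more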
# TWEAK Fn14 block = inhibitors of TWEAK-Fn14 signaling, primary screen, luciferase reporter cells, uHTS; inhibition, % at 10 µM; 2% of 360,000 active; TWEAK-stimulated Fn14 reporter cells, luciferase luminescence, 8 h; in the data active means inhibition above about 50%
# aDG glyco up = activators of alpha-DG glycosylation, primary screen, uHTS, Pro5-aDG cells, AlphaScreen. alpha-DG glycosylation AlphaScreen (IIH6); 0% Pro5, 100% B10-LARGE cell signal. activation, % at 10 µM. 0.22% of 360,000 active. AID 624168, 2012;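 active means activation of at least 8% versus controls, or a plate z-score of at least 8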;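 further: Pro5 are CHO cells carrying HIG-tagged alpha-DG that lacks glycosylation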
# * marks the source's active call; other numbers are inactive results; ? = inconclusive; nt = not tested or not shown. A selection: hits, their analogues and other compounds. The true share with any hit is near 2.6%.
SMILES,LMP1 NFkB inh,HSP90 refold inh,LGR2 inh,TROY NFkB inh,TWEAK Fn14 block,aDG glyco up
COc1ccc([C@@]23Oc4cc(OC)cc(OC)c4[C@]2(O)[C@H](O)[C@H](C(=O)N(C)C)[C@H]3c2ccccc2)cc1,81.8*,nt,99.2*,33.8,87.4*,-0.3
CN(C)CC#Cc1ccc([C@@H]2[C@@H](CO)N3CCCCN(C(=O)Nc4ccc(F)cc4)C[C@H]23)cc1,nt,nt,6.9,nt,nt,nt
COc1cccc(CN(C)C(=O)c2cc(COc3ccc4ncccc4c3)on2)c1,-0.7,2.7,16.5,40.9,59.5*,12.8*
CCOc1ccc(NC(=O)CN2C(=O)/C(=C3\SC(=S)N(C4CCS(=O)(=O)C4)C3=O)c3ccccc32)cc1 (configuration not stated),6.2,20.4*,2.7,-3.7,5.3,0.1
C[C@@H]1CCCCO[C@@H](CN(C)Cc2ccc(Cl)c(Cl)c2)[C@H](C)CN([C@@H](C)CO)C(=O)c2cc(NS(=O)(=O)c3ccc(Cl)cc3)ccc2O1,nt,nt,7.6,nt,nt,nt
COc1ccc(COc2ccccc2C(=O)NCc2ccccc2)cc1F,22.3,-0.4,-11.8,47.4,68.8*,1.6
Cc1ccc2nc(CSc3nc(C)ccc3C#N)[nH]c2c1,-127.8,6.9,76.2*,44.5,69.3*,0.9
CC1CN(c2nc3ccccn3c(=O)c2/C=C(\C#N)C(N)=O)CC(C)O1 (configuration not stated),-8.1,-1.1,-8.1,-22.3,90.5*,-0.2
O=C(O)c1cccc(Nc2nc(N3CCOCC3)nc(N3CCOCC3)n2)c1,5.8,3.2,7.9,0.9,-3.1,-0.3
C[C@H](CO)N1C[C@H](C)[C@H](CN(C)CC2CCCC2)Oc2ncc(-c3cccc(F)c3)cc2C1=O,nt,nt,12.5,nt,nt,nt
CCc1nc(NCC2CCCO2)c2oc3ccccc3c2n1 (configuration not stated),1.6,1.9,nt,nt,86.9*,0.1
OCc1cccc(-c2cnc3c(Nc4cccc(OC(F)(F)C(F)F)c4)nccn23)c1,nt,nt,65.5*,42.5,57.2*,0.3
Cc1cccnc1Nc1nc(-c2ccc(O)cc2)cs1,-23.1,1.1,nt,-52.1,-34.7,0.0
C[C@H](CO)N1C[C@H](C)[C@@H](CN(C)S(=O)(=O)c2ccc(F)cc2)OCCCC[C@H](C)Oc2ccc(NS(=O)(=O)c3ccc(F)cc3)cc2C1=O,nt,nt,10.9,nt,nt,nt
Cc1cc(C)cc(-c2nnc(SCC(=O)c3ccc4c(c3)OCCO4)o2)c1,-0.3,2.0,7.6,0.2,-9.3,0.1
COc1ccc(-c2ccc([C@H]3[C@H](C#N)N(C(=O)C4CCC4)[C@H]3CO)cc2)cc1,nt,nt,-4.7,nt,nt,nt
Nc1ncn([C@@H]2O[C@H](CO)[C@@H](O)[C@H]2O)c(=O)n1,-51.3,nt,?,27.9,72.5*,0.2
O=C(O)CCC(=O)NNC(=O)CCCOc1ccc(Cl)cc1Cl,-4.2,6.6,17.6,-5.6,97.2*,-0.3
COCCNC(=O)C[C@H]1C[C@H]2c3cc(NC(=O)NC4CCCCC4)ccc3O[C@H]2[C@@H](CO)O1,nt,nt,7.0,nt,nt,nt
O=C(CCN1CCOCC1)c1ccccc1,1.1,-0.7,-6.2,-11.4,-11.1,0.0
O=C(Nc1ccc(F)c(F)c1)C1CCCCC1,49.2*,nt,11.5,-3.5,-12.5,0.0
C/C(=N\Nc1ccc(C(F)(F)F)cc1[N+](=O)[O-])C(C)C,66.5*,-4.7,nt,4.1,-14.3,-0.1
C[C@@H]1CCCCO[C@H](CN(C)C(=O)C2CCCCC2)[C@H](C)CN([C@@H](C)CO)C(=O)c2cc(N(C)C)ccc2O1,nt,nt,0.4,nt,nt,nt
CC1CN(c2ncnc3c2cnn3-c2ccc(Cl)cc2)CC(C)O1 (configuration not stated),-45.8,16.4*,-41.7,54.8*,50.0,-0.1
CC(C)c1cn(CC[C@H]2CC[C@H](NS(=O)(=O)Cc3ccccc3)[C@@H](CO)O2)nn1,nt,nt,6.9,nt,nt,nt
CCc1nnc(NC(=O)CCC(=O)N2CCN(Cc3ccccc3)CC2)s1,-2.6,1.0,nt,9.5,-3.4,0.0
COc1ccc(S(=O)(=O)N(C)C[C@H]2Oc3ccc(NS(=O)(=O)c4ccccc4)cc3C(=O)N([C@H](C)CO)C[C@H]2C)cc1,nt,nt,-5.7,nt,nt,nt
